Cycloheximide cs: affects cycloheximide protein synthesis inhibition readout, counter-screen | actives 12% (n = 300,000) | max response, % | cell reporter, cycloheximide protein synthesis inhibition counterscreen; in the data active = max response mostly above about 13%, no sharp cut-off; inactive = mostly below about 14%; note: read at 38.3 µM for the half of the compounds with a filed dose; 0% is about no effect
Shiga toxin inh: Shiga toxin inhibition | actives 9.2% (n = 290,000) | inhibition, % at 38.7 µM | Vero cells, Shiga toxin protein synthesis inhibition reporter; in the data active = inhibition mostly above about 28%, no sharp cut-off; inactive = mostly below about 43%; note: 0% is about no effect
Pf growth 48h: P. falciparum growth inhibition at 48 hours (one generation); P. falciparum luciferase growth in erythrocytes, 48 h; Potency, µM (doses to about 28.7 µM), without a hit: top-dose activity change, negative = inhibition, hits mostly inhibitors; actives 5.9% (n = 310,000); AID 504832; note: potency is the fitted concentration of half-maximal effect; % is set by controls: 0 for no effect and ±100 for the full control effect
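Luciferase-expressing P. falciparum in infected erythrocytes (2% hematocrit, 0.1% parasitemia final) in RPMI 1640/0.5% Albumax were exposed to compound for 48 hours at 37 C, 5% CO2; growth read as luminescence.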
HCMV antiviral: human cytomegalovirus inhibition; HFF cells, HCMV-luciferase reporter, 72 h; stronger effect = lower value; activity change, negative = inhibition, % at 57.5 µM; actives 4.5% (n = 410,000); AID 1259415; in the data active = activity change below about -60%; inconclusive = no clear call, values can overlap the other calls; inactive = above about -39%; note: % is set by controls: 0 for no effect and ±100 for the full control effect
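Compounds were evaluated in HFFs infected with an HCMV luciferase reporter virus (MOI 1 PFU/cell). Luciferase in lysates collected 72 h post infection served as the replication measure.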
Pf growth 96h: P. falciparum growth inhibition at 96 hours. actives 6.9% (n = 320,000). P. falciparum luciferase reporter growth, 96 h. Potency, µM (doses to about 28.7 µM), for the others: top-dose activity change, negative = inhibition, actives largely listed as inhibitors; note: potency is the fitted concentration of half-maximal effect; % is set by controls: 0 for no effect and ±100 for the full control effect
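P. falciparum expressing integrated firefly luciferase, in erythrocytes at 2% hematocrit, 0.05% parasitemia, incubated with compounds 96 h at 37 C, 5% CO2. Growth inhibition read as loss of luminescence; two-generation exposure targets delayed-death apicoplast inhibitors.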
Active calls of the source: *; i = inactive; u = inconclusive; x = no result given. An excerpt weighted towards active compounds, which were near 20% of everything screened. Unless noted, calls come from the whole dose curve; as a rule, active = well fitted inhibition curve with a large enough effect; inconclusive = small, poorly fitted or top-dose-only effect, or another doubt; inactive = no such curve, though single readings can be large or run the other way.

SMILES	Cycloheximide cs	Shiga toxin inh	Pf growth 48h	HCMV antiviral	Pf growth 96h
Cc1noc2ncnc(Sc3ccc(Cl)cc3)c12	11	-14	-7%	-79*	-16%
Cc1ccc(/C=C2\OC(=O)c3ccccc32)cc1	53*	107*	4%	216	-3%
COC(=O)c1ccc(COc2ccc(/C=C(\C#N)c3nc4ccccc4[nH]3)cc2OC)o1	33*	81*	1.3µM*	-5	u
O=C(NC(=S)NCc1nc2ccccc2[nH]1)c1ccccc1F	45*	105*	484%	-3	438%
CCCOc1ccc(N2C(=O)CC(SC(=NC)Nc3ccc(F)cc3)C2=O)cc1 (stereo not drawn)	9	-7	4%	8	x
NC(=O)C1(N2CCCCC2)CCN(C(=O)NC2CCCCC2)CC1	-4	-36	0%	-5	15µM*
CC(C)(C)OC(=O)NC(Cc1ccccc1)C(=O)NC1COC2CC(n3ccc(=O)[nH]c3=O)OC12 (stereo not drawn)	-5	6	x	x	x
Cc1ccc(N=Nc2c(C)[nH]n(C(N)=S)c2=O)cc1C	26*	158*	u	85	-23%
COc1ccccc1CC(=O)N1CCN(c2cccc(C(F)(F)F)c2)CC1	-3	-6	u	-70*	x
COC(=O)c1oc2ccccc2c1N	11	18	x	6	60%
CN(C)S(=O)(=O)c1ccc(C(=O)NC(=O)CSc2nncs2)cc1	x	x	x	-30	x
CC(=O)Nc1cccc(NC(=O)CSc2nc(=O)n(Cc3ccncc3)c3c2CCC3)c1	x	x	u	-26	u
Cc1nn(C)c(=O)n1-c1ccc(Oc2ccccc2)cc1	11*	-7	52%	-14	42%
CC(C)Sc1nc2ccc(Br)cc2[nH]1	36*	88*	33%	-102*	1%
Cc1ccccc1C(=O)Nc1nnc(SC(C)C)s1	30*	78	102%	-8	222%
O=S(=O)(c1ccccc1Cl)N1CCC(O)(c2ccc3c(c2)OCO3)CC1	3	17	6%	-11	2.9µM*
CCN1C(=O)c2ccccc2Sc2ccc(C(=O)NCCCN(CC(C)C)CC(C)C)cc21	23	-3	10µM*	1	27%
CC(Sc1nnc(NC2CC2)s1)C(=O)Nc1ccc(N2CCOCC2)cc1 (stereo not drawn)	x	x	5%	24	2%
C=C1C(=O)[C@]23C[C@H]1CCC2[C@]1(C)CCC[C@@](C)(C(=O)O)C1C[C@@H]3O (stereo partly drawn)	x	x	x	-102*	x
COc1ccc(CNC(=O)C2CCN(S(=O)(=O)c3ccc(N4CCCC4=O)cc3)CC2)cc1	x	x	x	-8	x
OC(COCc1ccc2c(c1)OCO2)CN1CCC(Cc2ccccc2)CC1 (stereo not drawn)	-3	-15	-3%	-28	-7%
Cc1ccc(NC(=O)CNCc2cccs2)cc1Br	26*	52*	7%	-26	0%
Cc1ccc(C)c(N2CCN(C(=O)c3cnn(-c4ccccc4Cl)c3C3CCN(C(=O)OC(C)(C)C)CC3)CC2)c1	x	x	x	5	x
CCOc1cccc(C(=O)Nc2nccs2)c1	30*	69*	318%	74	13%
C#CCOCCOCCOCCNc1nc(N2CCN(C(=O)[C@H]([C@@H](C)CC)n3cc([C@@H](N)Cc4ccc(O)cc4)nn3)CC2)nc(N2CCN(C(=O)[C@H](Cc3ccc(O)cc3)n3cc([C@@H](N)C(C)CC)nn3)CC2)n1 (stereo partly drawn)	-1	-8	u	-21	u
SMILES	Cycloheximide cs	Shiga toxin inh	Pf growth 48h	HCMV antiviral	Pf growth 96h
COc1ccc(C(=O)Nc2nnc(C3=COCCO3)o2)cc1	12	5	u	-3	u
CCOC(=O)c1ccc(NC(=O)CCn2c(=O)c3cccn3c3cccnc32)cc1	x	x	x	9	x
O=C(NCc1ccc2[nH]c3c(c2c1)CCCC3)c1ccc(S(=O)(=O)N2CCCC2)cc1	1	-15	0%	-79*	13µM*
COc1ccc(CCNC(=O)c2cnn(-c3ccc(F)cc3)c2C2CCN(C(=O)OC(C)(C)C)CC2)c(OC)c1	x	x	x	-20	x
C/C(N)=C(/C#N)C(=O)CSc1nc(C2CCCCC2)n(-c2ccccc2)n1	-3	-18	u	u	u
COc1ccc2c(-c3ccccc3)cc(SC(C)C(N)=O)nc2c1 (stereo not drawn)	-2	-9	10µM*	u	u
Oc1[nH]c2ccccc2c1C=Nc1ccccc1	33*	74*	163%	35	97%
CN1/C(=C\C=[N+](C)c2ccccc2)C(C)(C)c2ccccc21	1	-13	0.41µM*	-95*	2.1µM*
Cc1cc(C)n(-c2nc(N(C)C)nc(N(C)C)n2)n1	-1	13	u	-5	-6%
CC(=O)Nc1ccc(OCC(=O)c2cc(C)ccc2C)cc1	-2	-6	x	-7	9.3µM*
CC(C)C(=O)N[C@@H]1c2ccccc2CC[C@@H]1OCc1ccccc1	x	x	x	-82*	x
COc1ccc(C(=O)/C=C2/C(=O)Nc3ccccc32)c(OC)c1	1	15	-6%	-100*	3%
CN(CCOc1ccc(C=C2C(=O)NC(=O)NC2=O)cc1)c1ccccn1	27*	32	-18%	-32	66%
O=[N+]([O-])c1cccc(NC(=S)NCCc2ccccc2)c1	39*	60*	u	-95*	-33%
CCOc1ccc(C(=O)N[C@H](C(=O)O)C(C)C)cc1	-1	19	x	20	-24%
Cc1cccc(C)c1Nc1nn2c(=O)c3cc4c(cc3nc2s1)OCO4	x	x	x	7	x
Clc1ccc(/C=N/Nc2nn[nH]n2)cc1	-3	-3	u	-23	-11%
COc1ccc(CCN2CC(C(=O)Nc3cc(S(C)(=O)=O)ccc3Cl)CC2=O)cc1OC (stereo not drawn)	x	x	4%	-22	6%
Cc1ccc(C(=O)N2CCSC2=S)cc1	9	26	10%	22	-22%
COc1ccc(N=Cc2c(O)c3ccccc3n2C(C)=O)cc1	14*	52	u	0	u
C=CCNc1nc(-c2ccc3c(c2)OCCO3)cs1	x	x	x	140	x
Cc1ccc(NC(=O)Nc2cc(C)on2)cc1	47*	75*	390%	32	u
CCCCNC1C(CC)C(CCC)C(C#N)(C#N)C1(C#N)C#N (stereo not drawn)	10	16	12µM*	x	u
COc1ccc([C@@H]2[C@@H](C(=O)N3CCOCC3)CC(=O)N2C(=O)c2ccccc2)cc1	x	x	x	10	x
Cc1cccc(NC(=S)N2CCN(S(=O)(=O)c3ccc(F)cc3)CC2)c1	-1	-4	2.1µM*	u	u
CCCCOc1ccc(C(C)NC(=O)C2CCCN(S(=O)(=O)CCC)C2)cc1 (stereo not drawn)	-6	-18	-15%	-3	0%

High-throughput results from PubChem BioAssay.
